miR122 inh: miR-122 Renilla sensor signal increase in Huh7, primary screen, miR-122 inhibitor project, cell-based, single point, plate reader | activation (reporter increase), % at 12.5 µM | 0.3% of 340,000 active | Huh7 miR-122 Renilla luciferase sensor, 48 h; neutral wells = 0, positive control = 100;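 active = mean replicate activation score at least 90 and every replicate individually at or above 90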;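 note: higher luciferase means less miR-122 activity so hits act as miR-122 inhibitors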
NSD2 HMT inh: NSD2 histone methyltransferase inhibitors, primary screen, biochemical, AlphaScreen, single concentration, set 2; NSD2 peptide methylation, 120 min; Histone-lysine N-methyltransferase NSD2 (Homo sapiens), O96028; 0.54% of 310,000 active; inhibition, % at 12.5 µM
Wnt act: Wnt/beta-catenin pathway activators, primary screen, cell-based, plate reader, single point | 1.2% of 300,000 active | Wnt/beta-catenin reporter cell assay, activator | activation, % at 9.35 µM; in the data active = activation above about 30%, passing the limit was not always enough
INS-1E GSIS act: GLuc luminescence reporter in INS-1E cells, primary screen for activators of glucose-dependent secretion of insulin; INS-1E GLuc reporter insulin secretion, 2-3 h; activation, % at 16.6 µM; 0.61% of 370,000 active; AID 743287, 2014;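 active = lowest replicate activation of at least 40%, so every replicate reaches that level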
Dyrk1A ADPGlo: rat Dyrk1A kinase inhibitors, primary screen, biochemical, single point, plate reader | ADP-Glo luminescence, NFATc1 peptide | inhibition, % at 12.5 µM | 0.43% of 310,000 active | AID 504441, 2011
MITF act: activators of MITF-driven TRPM1 promoter reporter, primary screen, cell-based, SK-MEL-5, luciferase, single point. SK-MEL-5 TRPM1-promoter luciferase, 24 h; % of positive control, neutral wells = 0. activation, % at 12.5 µM. 0.75% of 300,000 active. AID 588334, 2011;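 active = mean activation of at least 80% with every replicate also reaching 80%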
Each line names hits and unclear results; the compound was inactive in the other large screens; [ ] = dose if it differs, or a comment. Only some compounds are listed: those with a hit (about 2.4% of all), similar ones and a draw of the others. Cut-off read from the data, not from the text of the source, unless noted: active = inhibition above about 50%; inactive = the rest.

COc1ccc(-n2cnc3sc(-c4ccccc4)cc3c2=O)cc1	MITF act 124 (no result: Wnt act, Dyrk1A ADPGlo)
CCOC(=S)NC(=O)c1sc2ccccc2c1Cl	none (no result: Wnt act, INS-1E GSIS act)
COc1ccc(CNC(=S)Nc2ccccc2F)cc1	none (no result: Dyrk1A ADPGlo)
COc1ccc(-c2csc(N(Cc3ccco3)C(=O)c3cccs3)n2)cc1	Wnt act 40.5 (no result: NSD2 HMT inh)
O=[N+]([O-])c1cccnc1Oc1ccc(C2SCCS2)cc1	Wnt act 51, MITF act 103 (no result: miR122 inh, Dyrk1A ADPGlo)
O=C(COc1ncnc2cc(Cl)ccc12)c1ccc2c(c1)OCCO2	Wnt act 55 (no result: Dyrk1A ADPGlo)
COc1ccccc1NC(=O)Nc1nnc(CC(=O)Nc2ccccc2)s1	none (no result: miR122 inh, Dyrk1A ADPGlo, MITF act)
O=c1[nH]c(CN2CCN(c3ccc(O)cc3)CC2)nc2scc(-c3ccc(Cl)cc3)c12	INS-1E GSIS act 52.8 (no result: miR122 inh, Dyrk1A ADPGlo)
COc1ccc(NC(=O)C2CCCN2S(=O)(=O)c2ccc3c(c2)CC(C)N3C(C)=O)cc1OC (centres undefined)	INS-1E GSIS act 101 (no result: Dyrk1A ADPGlo)
CCOC(=O)/C(N=Nc1ccc2c(c1)OCO2)=C(\C)O	MITF act 115 (no result: miR122 inh)
COc1cccc(NC(=O)c2ccc3c(c2)OCO3)c1	none (no result: MITF act)
CO[C@H]1CN(C)C(=O)c2cc(NC(=O)Cc3ccccc3)ccc2OC[C@H](C)N(C(C)=O)C[C@H]1C	none (no result: miR122 inh, NSD2 HMT inh, Wnt act, Dyrk1A ADPGlo, MITF act)
Nc1ccc(O)c2c(=O)cc(-c3ccccc3Cl)oc12	Wnt act 54, MITF act 109 (no result: NSD2 HMT inh)
CCc1cc2c(COC(=O)c3cccc(S(C)(=O)=O)c3)cc(=O)oc2cc1O	INS-1E GSIS act 50
O=C(/C=C/c1ccco1)NC(=S)Nc1cc(-c2nc3ccccc3s2)ccc1Cl	Wnt act 50 (no result: miR122 inh, INS-1E GSIS act)
COc1ccc(OC)c(S(=O)(=O)Nc2ccc(C)c(C)c2)c1	none (no result: Wnt act)
O=C1C(Cl)=C(Nc2ccccc2)C(=O)c2ccccc21	none (no result: Wnt act)
Cc1ccc(S(=O)(=O)N(C)C[C@@H]2OCCCC[C@@H](C)Oc3ccc(NC(=O)Nc4ccc(C(F)(F)F)cc4)cc3C(=O)N([C@H](C)CO)C[C@@H]2C)cc1	none (no result: NSD2 HMT inh, Wnt act, Dyrk1A ADPGlo, MITF act)
C[C@H]1CN([C@@H](C)CO)C(=O)c2cc(C3=CCCC3)cnc2O[C@@H]1CN(C)C(=O)Nc1ccccc1	none (no result: NSD2 HMT inh, Wnt act, Dyrk1A ADPGlo, MITF act)
CC(C)(C)c1ccc(-c2cc(NC(=O)Cc3c[nH]c4ccccc34)ccc2Nc2cccnc2)cc1	INS-1E GSIS act 57 (no result: miR122 inh, NSD2 HMT inh, Dyrk1A ADPGlo, MITF act)
CCC(=O)N1[C@@H]2Cn3c(ccc(-c4ccccc4)c3=O)[C@H]1[C@@H](C(=O)N1CCN(C)CC1)[C@@H]2CO	none (no result: NSD2 HMT inh, Wnt act, Dyrk1A ADPGlo, MITF act)
CCSc1ccc(/C(N)=N/OC(=O)c2cccs2)cn1	MITF act 108 (no result: NSD2 HMT inh)
O=C(NNS(=O)(=O)c1ccc(Cl)cc1)c1cccc(S(=O)(=O)N2CCOCC2)c1	miR122 inh 249
Cc1cc(=O)oc2cc(NC(=O)c3cccc(S(=O)(=O)N(C)C)c3)ccc12	MITF act 139
C[C@@H]1CN([C@H](C)CO)C(=O)Cc2cc(NC(=O)C3CCCCC3)ccc2O[C@H]1CN(C)Cc1ccc(Oc2ccccc2)cc1	none (no result: NSD2 HMT inh, Wnt act, Dyrk1A ADPGlo, MITF act)
CCSc1nnc(Nc2ccccc2)s1	none (no result: INS-1E GSIS act)
CCNC(=O)[C@@H]1[C@@H](CO)[C@@H]2Cn3c(ccc(-c4ccccc4F)c3=O)[C@H]1N2S(C)(=O)=O	none (no result: miR122 inh, NSD2 HMT inh, Wnt act, Dyrk1A ADPGlo, MITF act)
Cc1ccccc1-c1cnc(C(O)c2ccc(F)c(F)c2)[nH]1 (centres undefined)	miR122 inh 92.9 (no result: Dyrk1A ADPGlo, MITF act)
O=S(=O)(NCCc1ccncc1)c1ccc(F)cc1	none (no result: miR122 inh)
C[C@H](O)[C@@H]1CN2CCc3ccc(-c4ccc5c(c4)OCO5)cc3[C@@H]2C[C@@H]1N(C)C(=O)c1cccc(Cl)c1	INS-1E GSIS act 188 (no result: miR122 inh, NSD2 HMT inh, Dyrk1A ADPGlo, MITF act)
N#CC1=C(N)Oc2n[nH]c(-c3ccccc3)c2C1c1cccnc1 (centres undefined)	none (no result: INS-1E GSIS act)
CC(C)(O)[C@H](O)COc1c2ccoc2cc2oc(=O)ccc12	none (no result: miR122 inh, NSD2 HMT inh)
O=C(Nc1ccccc1)N1C[C@@H]2[C@H](c3ccccc31)[C@H](CO)N2CC1CCCC1	none (no result: NSD2 HMT inh, Wnt act, Dyrk1A ADPGlo, MITF act)
COC(=O)C1=C(C)N(Cc2ccc(C(F)(F)F)cc2)C(=NCc2ccccc2C(F)(F)F)NC1c1ccccc1 (centres undefined)	none (no result: miR122 inh, NSD2 HMT inh, Dyrk1A ADPGlo, MITF act)
C[C@@H]1CN([C@H](C)CO)C(=O)c2cccc(NS(=O)(=O)c3cccs3)c2O[C@H]1CN(C)Cc1ccc(C(F)(F)F)cc1	miR122 inh 264.3[16.7 µM] (no result: NSD2 HMT inh, Wnt act, Dyrk1A ADPGlo, MITF act)
COc1ccc(-c2ccc(SCC(=O)NC3CCCCC3)nn2)cc1OC	INS-1E GSIS act 105 (no result: miR122 inh)
COc1ccc(NC(=O)NC(=O)c2ccccc2)cc1	Wnt act 52 (no result: miR122 inh, MITF act)
COc1cc2[nH]c(=O)n3nc(-c4ccccc4)nc3c2cc1OC	none (no result: miR122 inh, NSD2 HMT inh, Wnt act, INS-1E GSIS act, MITF act)
COc1ccc(-c2nc3c4ccccc4[nH]c(=O)n3n2)cc1	Wnt act 59 (no result: INS-1E GSIS act, MITF act)

High-throughput results (PubChem BioAssay)
